An excerpt weighted towards active compounds, which were near 2.9% of everything screened.
Vif imaging: inhibitors of HIV Vif; HEK293T cells, Vif self-association by quenched fluorescence, imaging, 24 h; inhibition, % at 7.49 µM; actives 0.35% (n = 340,000); AID 602346; in the data active = inhibition above about 50%, passing the limit was not always enough; inconclusive = no clear call, values can overlap the other calls; inactive = below about 31%
Wnt bcat act: Wnt/beta-catenin pathway activation; Wnt/beta-catenin reporter cell assay, activator, plate reader; activation, % at 9.35 µM; actives 1.2% (n = 300,000); in the data active = activation above about 30%, passing the limit was not always enough; inconclusive = no clear call, values can overlap the other calls;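 also: 0% = neutral control wells and 100% = positive control wells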
MITF TRPM1 HTS: MITF TRPM1 promoter activation in melanoma cells; SK-MEL-5 TRPM1-promoter luciferase, 24 h; % of positive control, neutral wells = 0; actives 0.75% (n = 300,000); activation, % at 12.5 µM;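 active = mean activation of at least 80% with every replicate also reaching 80%; inconclusive = mean reaches 80% but some replicate falls short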;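 also: 0% = neutral control wells and 100% = parthenolide positive control wells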
N-glyco inh: N-linked glycosylation inhibition; actives 0.23% (n = 360,000); D54 ERlucT glycosylation luciferase reporter, 24 h; percent of 100 nM tunicamycin response; AID 588692; reporter increase, % at 12.5 µM;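 active = mean luciferase reporter signal, scaled so untreated is 0 and the glycosylation-blocking control 100, at or above a set limit in every replicate; inconclusive = mean reaches the limit but not every replicate does; inactive = mean below the limit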;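 also: luciferase carries N-glycosylation sites so blocking glycosylation raises the light; 0% = median of neutral control wells and 100% = median of 100 nM tunicamycin wells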
PvdQ inh: P. aeruginosa PvdQ acylase inhibition | purified PvdQ acylase, fluorescence plate reader | inhibition, % at 10 µM | actives 0.063% (n = 340,000) | AID 488965; in the data active = inhibition above about 30%, passing the limit was not always enough; inconclusive = no clear call, values can overlap the other calls;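 also: 0% = vehicle neutral wells and 100% = reference inhibitor wells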
esBAF inh: inhibitors of esBAF chromatin remodeling in mouse ES cells; Bmi1-luciferase knock-in reporter, 24 h; 100% = twice the neutral-well signal; reporter increase, % at 12.5 µM; actives 2% (n = 350,000); in the data active = activation above about 40%; inconclusive = no clear call, values can overlap the other calls;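 also: 0% = median of the plate's neutral control wells and 100% = double that signal; a rise in the Bmi1 reporter signal indicates esBAF inhibition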
The depositor's hits bear a star; ? = inconclusive; . = not tested or not shown.

SMILES	Vif imaging	Wnt bcat act	MITF TRPM1 HTS	N-glyco inh	PvdQ inh	esBAF inh
COCCN(C(=O)CCC(=O)Nc1nccs1)C(C(=O)NC(C)(C)C)c1ccc(F)cc1 (stereo not given)	-3	-1	9	0	-8	3
COC(=O)c1noc(-c2ccc(OC)cc2)n1	4	1	-2	-1	71*	-2
CCOc1ccc(-c2c(C(=O)N/N=C/c3ccncc3)nnn2-c2nonc2N)cc1	5	-1	-11	3	-9	-3
c1ccc(OCCNc2ccn3nc(-c4ccco4)cc3n2)cc1	.	-1	.	6	.	48*
CCOC(=O)c1c(C)[nH]c(C=Nc2ccc(OC)cc2)c1O	2	2	64	0	0	?
Cc1c(Cl)cccc1NC(=S)N1CCN(Cc2ccc3c(c2)OCO3)CC1	53*	0	-1	3	-3	.
O=C(NC(=S)Nc1cccc(O)c1)C12CC3CC(CC(C3)C1)C2	.	22	.	3	.	47*
O=C(NCCc1ccccc1)c1cccnc1	.	34*	45	-1	-3	26
O=C(Nc1nccs1)c1ccc(Cl)c(S(=O)(=O)N2CCCCC2)c1	-14	.	3	-3	3	42*
CC(=O)c1c(C)[nH]c(C(=O)Nc2cc(S(=O)(=O)N3CCCCC3)ccc2C)c1C	-6	6	5	9	-4	10
O=C(/C=C/c1cccs1)Nc1nncs1	7	16	61	-3	-16	.
CC(C)C(=O)Nc1cccc(NC(=S)NC(=O)c2ccc(Cl)cc2)c1	-21	.	.	-1	3	34
CCC(=O)N1[C@H](CO)[C@@H]2c3ccccc3N(C(=O)c3ccc4c(c3)OCO4)C[C@@H]21	.	.	.	.	.	-6
C[C@@H]1CCCCO[C@@H](CN(C)S(C)(=O)=O)[C@H](C)CN([C@H](C)CO)C(=O)c2cc(NS(C)(=O)=O)ccc2O1	.	.	.	.	.	-12
CCOC(=O)C(=Cc1ccc(-c2ccsc2C(=O)OC)o1)C(=O)OCC	-12	0	.	?	-12	8
CCOC(=O)c1cnc2cc(-c3ccc(C)cc3)nn2c1-c1ccccc1	0	.	1	-10	-14	.
COc1ccc2oc(C(=O)Nc3nccs3)c(C)c2c1	-2	50*	73	-9	-11	32
Oc1ccc(C(=S)N2CCCC2)cc1	1	0	.	1	-15	-5
O=C(Cn1cnc2ccccc2c1=O)Nc1ccc2c(c1)OCO2	6	15	41	1	-14	57*
O=C1Cc2c(-c3ccccc3)cc(-c3cccc(Cl)c3)nc2-c2ccccc2N1	0	-1	-47	72*	1	1
CC(C)N(C(=O)[C@H]1C[C@H](CC(=O)NCCN2CCOCC2)C(=O)N2CCc3c([nH]c4cc(CCC(=O)N(C)C)ccc34)[C@]12C)C(C)C	103*	-1	10	2	-16	1
O=C(NC(=S)Nc1ccc(Br)cc1)C1CCCCC1	2	9	12	-1	-10	27
COC(=O)C[C@@H]1CC[C@H]2[C@H](COc3ccc(NC(=O)Nc4ccc(C)cc4)cc3C(=O)N2C)O1	.	.	.	.	.	1
Cc1noc(C)c1S(=O)(=O)Nc1ccc2c(c1)C(=O)N([C@H](C)CO)C[C@@H](C)[C@H](CN(C)C(=O)Nc1cccc3ccccc13)O2	.	.	.	.	.	-1
CCOC(=O)c1oc2cccc(OC(C)=O)c2c1C	.	.	78	-1	-3	?
SMILES	Vif imaging	Wnt bcat act	MITF TRPM1 HTS	N-glyco inh	PvdQ inh	esBAF inh
COc1ccc(S(=O)(=O)N(C)C[C@H]2Oc3c(NC(=O)c4cc(C)nn4C)cccc3C(=O)N([C@H](C)CO)C[C@@H]2C)cc1	.	.	.	.	.	1
NC(=O)CC(NC(=O)c1ccc(Br)cc1)c1ccc(NC2CCCCCC2)c([N+](=O)[O-])c1 (stereo not given)	70*	-4	30	14	-18	-18
Cc1ccc(CCNC(=O)CCS(=O)(=O)c2ccc(Br)cc2)cc1	5	16	4	0	30*	.
CC(=O)c1sc(NC(=O)c2cc3c(C)nn(-c4ccccc4)c3s2)nc1C	-4	-8	-15	0	4	.
COc1ccc(-c2cc(-c3cc(OC)ccc3O)[nH]n2)cc1	-7	.	.	-4	-7	54*
CC(=O)Nc1ccc2nc(-c3ccc(Br)o3)[nH]c2c1	2	-1	66	0	23	.
O=C(Nc1ccc(F)cc1)N[C@H]1CC[C@@H](CC(=O)N2CCOCC2)O[C@H]1CO	.	.	.	.	.	0
Cc1ccnc(SCC(=O)c2ccc(Br)s2)n1	0	.	42	1	2	-1
Cc1ccc(Cc2cnc(NC(=O)/C(C#N)=C/c3ccc(-c4ccc([N+](=O)[O-])cc4)o3)s2)cc1	89*	-1	-15	2	-17	.
COc1ccc(CN(C)C[C@H]2Oc3ccc(NC(=O)Cn4cnnn4)cc3CC(=O)N([C@H](C)CO)C[C@@H]2C)cc1	.	.	.	.	.	-1
c1ccc(-c2noc(C34CC5CC(CC(C5)C3)C4)n2)cc1	-16	.	17	0	-15	.
Cn1nccc1NC(=O)Nc1cccc(Cl)c1	0	3	.	3	-8	.
C[C@H]1CN([C@@H](C)CO)C(=O)c2cccc(NS(=O)(=O)c3cn(C)cn3)c2O[C@@H]1CN(C)C(=O)NC1CCCCC1	.	.	.	.	.	-1
Nc1ccc2ccccc2c1N=Nc1ccccc1	2	15	-11	-2	-11	43*
c1ccc(-c2nnc(SCCC3OCCCO3)o2)cc1	4	48*	11	-7	0	.
CCOC(=O)Nc1sc2c(c1C#N)CCC(C)C2 (stereo not given)	-2	.	83*	0	-17	?
O=C(Nc1ccc(Cl)cc1)c1ccc(-c2ccccn2)s1	.	39*	.	-2	-13	?
COc1ccc(CN2C(=O)c3cccc4cccc(c34)C2=O)cc1	5	41*	-3	-1	-6	.
O=C(NNC(=S)Nc1ccccc1Cl)c1ccccc1Br	-5	26	60	-1	-14	66*
C[C@@H]1CN([C@H](C)CO)C(=O)c2cccc(NS(=O)(=O)c3ccc(F)cc3)c2O[C@H]1CN(C)S(=O)(=O)c1ccc(Cl)cc1	.	.	.	.	.	-1
NCCOc1ccccc1-c1ccccc1	50*	.	.	-1	-18	-11
O=C(Oc1ccc(-c2ccccc2)cc1)N1CCCCC1	-3	.	127*	0	2	?
COc1ccc(CN(C)C[C@H]2Oc3ccc(NS(=O)(=O)c4ccc(C)cc4)cc3C(=O)N([C@H](C)CO)C[C@@H]2C)cc1	.	.	.	.	.	-6
O=C(Nc1ccccc1Cl)c1csc(-c2cccnc2)n1	1	-1	26	3	16	59*
